TROY signal inh: blocks TROY-dependent signaling in reporter cells | inhibition, % at 10 µM | AID 1347056 | 0.98% of 360,000 active | Q293 LMP1-TROYcd NF-kB luciferase reporter, 4 h;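 active = compounds whose plate-normalised and pattern-corrected inhibition of the luciferase reporter signal at the single screening dose is 50% or more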
TWEAK-Fn14 inh: inhibitors of TWEAK-Fn14 interaction signaling; 2% of 360,000 active; inhibition, % at 10 µM; TWEAK-stimulated Fn14 reporter cells, luciferase luminescence, 8 h; in the data active = inhibition above about 50%
HSP90 refold inh: HSP90 refolding inhibition in rabbit reticulocyte lysate. luciferase refolding luminescence, 3 h. inhibition, % at 5.6 µM. 0.91% of 290,000 active;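 active = inhibition above the screen-wide mean plus 3 SD, computed separately per campaign, cut at about 16% in these data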;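 also: 0% = DMSO wells and 100% = 60 µM geldanamycin wells; inhibitors lower the luminescence because luciferase stays unfolded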
LGR2 inh: Drosophila LGR2 receptor signaling inhibition. HEK293 LGR2, CRE-luciferase, bursicon-stimulated, 4 h. inhibition, % at 9.99 µM. 0.35% of 380,000 active. AID 720647;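 active = drop in luminescence signal, shown as inhibition above about 50% in the replicate tests, limit read from the data, passing the limit was not always enough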;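 also: agonist challenge used bursicon conditioned medium at about half maximal strength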
aDG glyco up: alpha-DG glycosylation activation. 0.22% of 360,000 active. Pro5-aDG cells, alpha-DG glycosylation AlphaScreen (IIH6); 0% Pro5, 100% B10-LARGE cell signal. activation, % at 10 µM. AID 624168;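 active = activation of at least 8% versus controls, or a plate z-score of at least 8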;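 also: Pro5 are CHO cells carrying HIG-tagged alpha-DG that lacks glycosylation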
LMP1 NFkB inh: reduces LMP1-driven NF-kappaB luciferase signal. LMP1-induced NF-kappaB luciferase reporter cells, luminescence. 0.69% of 350,000 active. inhibition, % at 12.5 µM; in the data active = inhibition above about 41%;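 also: 0% = neutral control wells and 100% = reference inhibitor control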
Starred values were filed as active, the others as inactive; . = not tested or not shown; ! = not active in a repeat. Only some compounds are listed: those with a hit (about 2.6% of all), similar ones and a draw of the others.

SMILES	TROY signal inh	TWEAK-Fn14 inh	HSP90 refold inh	LGR2 inh	aDG glyco up	LMP1 NFkB inh
COC(=O)[C@H]1[C@H](CO)[C@H]2Cn3c(ccc(-c4ccc(F)cc4)c3=O)[C@@H]1N2Cc1cccnc1	.	.	.	6	.	.
COc1ccc(-n2c(/C=C/c3ccc(O)cc3)nc3ccccc3c2=O)cc1	11	19	4	9	0	0
C[C@H]1CN([C@@H](C)CO)C(=O)CCCn2nncc2CO[C@@H]1CN(C)C(=O)Oc1ccc2ccccc2c1	.	.	.	5	.	.
COCCOC(=O)c1c(N)n(Cc2ccccc2)c2nc3ccccc3nc12	65*	20	10	.	2	21
O=C(O)C[C@@H]1CC[C@H]2NC[C@@H](O)COC[C@@H]2O1	.	.	.	8	.	.
CC(=O)OC[C@]12CCC(C)=C[C@H]1O[C@@H]1[C@H](O)[C@@H](OC(C)=O)[C@@]2(C)[C@]12CO2	84*	98*	.	104*	-1	74*
COC(=O)C(Cc1ccc(N(CCCl)CCCl)cc1)N=Cc1ccccc1O (configuration not stated)	33	35	0	-26	0	73*
COC(=O)[C@H]1[C@H](CO)[C@H]2Cn3c(ccc(-c4cccc(C(=O)N(C)C)c4)c3=O)[C@@H]1N2CC1CC1	.	.	.	8	.	.
CCCCNC(=O)c1c(N)n(Cc2ccc3c(c2)OCO3)c2nc3ccccc3nc12	59*	51*	-1	0	2	-5
COc1cc(/C=C(/C)[N+](=O)[O-])ccc1OCc1ccccc1Cl	56*	73*	1	.	-1	-13
CC(=O)c1cn(Cc2ccccc2C#N)c2ccccc12	20	42	-2	5	7.5*	-1
CC(=NNC(=S)N1CC2CCC(CC2)C1)c1nccs1	-4	17	.	-36	-1	73*
COc1ccc(-n2nnnc2C(CCc2ccccc2)N2CCC(n3c(=O)[nH]c4ccccc43)CC2)cc1 (configuration not stated)	72*	94*	.	101*	-1	.
O=Cc1cn(Cc2cccc([N+](=O)[O-])c2)c2ccccc12	68*	28	0	87*	1	89*
COC(=O)[C@@H]1[C@@H](CO)[C@@H]2Cn3c(ccc(-c4ccncc4)c3=O)[C@H]1N2S(=O)(=O)c1ccccc1F	.	.	.	1	.	.
COc1ccc(OC)c(-n2c(O)c(/C=C3\C(C)=Nc4ccccc43)c(=O)[nH]c2=O)c1	7	7	-2	2	0	.
Nc1cccc(SC2CC(=O)N(c3ccc(Cl)cc3C(=O)c3ccccc3)C2=O)c1 (configuration not stated)	41	54*	.	8	0	7
C[C@@H]1CN([C@@H](C)CO)C(=O)CCCn2cc(nn2)CO[C@@H]1CN(C)C(=O)Oc1cccc2ccccc12	.	.	.	5	.	.
CC(=O)OC1C(O)C(C)OC(OC2C(OC(=O)C3CCC4C(C3)OC3(CC(OC(=O)/C=C/c5ccccc5)C(C)CO3)C43CO3)OC(C)C(O)C2OC(C)=O)C1O (configuration not stated)	84*	101*	.	99*	0	85*
C[C@H]1CCCC(=O)CCC/C=C/c2cc(O)cc(O)c2C(=O)O1	15	42	7	34	0	16
CCCCn1c(NC(=O)c2ccco2)c(C(=O)OCC)c2nc3ccccc3nc21	52*	48	8	.	2	-11
COC(=O)[C@H]1[C@H](CO)[C@H]2Cn3c(ccc(-c4ccccc4F)c3=O)[C@@H]1N2C(=O)C1CC1	.	.	.	-6	.	.
Cc1[nH]nc2ccc(-c3cncc(OC[C@@H](N)Cc4c[nH]c5ccccc45)c3)cc12	77*	98*	.	.	-1	90*
CCOC(=O)[C@]12Cc3cc(OC)ccc3[C@H]1N(C1CCCCC1)C(=O)c1cc(OC)ccc12	55*	11	.	51*	1	.
COC(=O)C(O)(c1c(C)[nH]n(-c2ccccc2)c1=O)C(F)(F)F (configuration not stated)	-44	2	3	.	0	2
SMILES	TROY signal inh	TWEAK-Fn14 inh	HSP90 refold inh	LGR2 inh	aDG glyco up	LMP1 NFkB inh
Nc1c(C(=O)NCc2ccco2)c2nc3ccccc3nc2n1Cc1ccccc1	43	50*	6	5	1	2
c1ccc(CN2COC3CCCCCC32)cc1 (configuration not stated)	55*	4	.	.	0	.
O=[N+]([O-])c1ccc(CN2CC=C(c3ccccc3)CC2)cc1	1	22	1	.	0	43*
COc1ccc(C#Cc2ccc([C@H]3[C@H](CO)N4CCCCN(C(=O)Cc5cccnc5)C[C@@H]34)cc2)cc1	.	.	.	-22	.	.
CC=Cc1ccc2n(c1=O)C[C@@H]1[C@@H](CO)[C@H](C(=O)OC)[C@H]2N1CC1CCOCC1 (mixture of isomers)	.	.	.	4	.	.
COc1cc(OC)c(OC)cc1/C=C1\C(=O)NC(=O)N(Cc2ccccc2)C1=O	55*	8	3	2	0	-6
Cc1cc(C)cc(N2C(=O)NC(=O)/C(=C\c3cccn3-c3ccccc3)C2=O)c1	49	66*	-2	32	0	9
O=C(OC1CCN(CCCl)CC1)C(c1ccccc1)c1ccccc1	-14	0	.	5	0	51*
CCC(=O)N1[C@@H]2c3ccc(-c4cccc(F)c4)c(=O)n3C[C@H]1[C@H](CO)[C@H]2C(=O)OC	.	.	.	-4	.	.
CCOC(=O)C(NC(=O)C(Cc1ccc(N(CCCl)CCCl)cc1)NC(C)=O)C(C)C (configuration not stated)	-4	-1	-1	6	0	-2
Nc1c(C(=O)NCc2ccco2)c2nc3ccccc3nc2n1CCN1CCOCC1	1	6	-3	.	1	13
CN(C)[C@@H]1C(=O)C(C(N)=O)=C(O)[C@@]2(O)C(=O)C3=C(O)c4c(O)cccc4[C@@](C)(O)[C@H]3[C@H](O)[C@@H]12	-1	-12	-1	-2	0	90*!
Cc1ccnc(-n2c(C)cc(C=C3C(=O)N(C)C(=S)N(C)C3=O)c2C)c1	1	87*	-2	.	0	-4
Nc1c(C(=O)NCc2ccco2)c2nc3ccccc3nc2n1Cc1ccc(F)cc1	62*	22	7	-23	1	-5
Cc1cccc(CN2CCCN(Cc3ccc(Cl)cc3)S2(=O)=O)c1	12	-10	0	7	0	-10
CCCCn1c(N)c(C(=O)NCc2cccs2)c2nc3ccccc3nc21	68*	35	5	.	1	-8
COc1ccc(C(=O)N/N=C/C23CC[C@@H](O)CC2(O)CC[C@@H]2[C@@H]3CCC3(C)C(C4=CC(=O)OC4)CCC23O)cc1 (some centres not stated)	-6	-12	1	17	0	-9
COC(=O)[C@@H]1[C@@H](CO)[C@@H]2Cn3c(ccc(-c4ccccc4)c3=O)[C@H]1N2CC1CC1	.	.	.	-9	.	.

From PubChem BioAssay
